Assay results reported in PubChem BioAssay.
Activity calls are given as the source filed them.

Assay: probe aLefty1 binding on compound microarray – biochemical, small-molecule microarray, 635/667 nm fluorescence, primary screen (AID 1153);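 note: score merges spot fluorescence with signal-to-noise ratio from the scanned slide images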
Conditions: higher = more signal

| Structure (SMILES) | composite z-score |
| --- | --- |
| O=C1O[C@H](c2ccccc2)[C@H](c2ccccc2)N2[C@H]1[C@@H](C(=O)NC[C@H](O)c1ccccc1)[C@]1(C(=O)Nc3ccccc31)[C@H]2c1ccc(OCCO)cc1 | 0.159 |
| O=C1c2ccccc2[C@](Cc2ccccc2I)(C(=O)NC2CC2)[C@H](c2ccc(CO)cc2)N1C1CCCCC1 | 0.166 |
| CC(=O)NCCCC[C@@H]1NC(=O)[C@@H]2C[C@H](C(=O)NCCCCCCNC(=O)CS)[C@H](c3cccc(OCCO)c3)N2C1=O | -0.0334 |
| COCCOC(=O)N1C(=O)[C@@]2(c3cc(C#CC4=CCCCC4)ccc31)[C@H](C(=O)N1CCc3cc(OC)c(OC)cc3C1)[C@H]1C(=O)O[C@H](c3ccccc3)[C@H](c3ccccc3)N1[C@@H]2c1ccc(OCCO)cc1 | 0.0752 |
| COCCOC(=O)N1C(=O)[C@@]2(c3cc(C#CC4=CCCCC4)ccc31)[C@H](C(=O)Nc1nc3ccccc3s1)[C@H]1C(=O)O[C@H](c3ccccc3)[C@H](c3ccccc3)N1[C@@H]2c1ccccc1OCCO | 1.43 |
| COc1ccc(C(O)C2C=CC3C(=O)N(c4ccccc4)C(=O)C3N2Nc2ccc(C(C)C)cc2)cc1OCc1ccccc1 (stereo unspecified) | 0.129 |

Assay: plasmodial surface anion channel blockers, osmotic lysis – cell-based, P. falciparum Indochina, OD700, 1 h, primary screen (AID 1154)
Conditions: P. falciparum Indochina infected RBC osmotic lysis, higher = more signal, called active from +8 up or from −8 down

| Structure (SMILES) | z-score |
| --- | --- |
| CN(C)C(=O)[C@]1(Cc2ccccc2N=[N+]=[N-])N=C(c2ccc(OCCCO)cc2)O[C@@H]1c1ccccc1 | 30.2 (active) |
| CCCCCC1=C2CNC(CCC)(C(=O)OC)C=C2C(C)C1=O (stereo unspecified) | 2.2 (inactive) |
| COCCOC(=O)N1C(=O)[C@@]2(c3cc(C#CCCO)ccc31)[C@H](C(=O)N1CCc3cc(OC)c(OC)cc3C1)[C@H]1C(=O)O[C@H](c3ccccc3)[C@H](c3ccccc3)N1[C@@H]2c1ccc(O)cc1 | 1.49 (inactive) |
| O=C(NCc1ccccc1)[C@@]1(Cc2ccccc2)N=C(c2ccc(OCCCO)cc2)O[C@H]1c1ccccc1 | 13.5 (active) |
| CC(C)c1ccc(NN2C(C(O)c3cc(C(F)(F)F)cc(C(F)(F)F)c3)C=CC3C(=O)N(c4ccccc4)C(=O)C32)cc1 (stereo unspecified) | 3.24 (inactive) |
| CN1C(=O)[C@]2(Cc3ccccc3)N=C(c3ccc(OCCCO)cc3)O[C@@H]2c2ccccc21 | 33.7 (active) |
| CC(C)(C)OC(=O)CC[C@]1(C(=O)NCC(O)CO)COC(c2ccc(OCCCO)cc2)=N1 (stereo partly specified) | 5.77 (inactive) |
| CCOC(=O)C[C@H]1[C@H](OC(=O)c2cc3ccccc3oc2=O)[C@@H](NC(=O)Cc2ccc(OC)cc2)c2cc(OCCCO)ccc2N1C(=O)c1ccccc1 | 0.743 (inactive) |
| COc1ccc(CCNC(=O)[C@@]2(Sc3ccc(C)cc3)CC(=O)N(C3CCCCC3)[C@@H]2c2ccc(CO)cc2I)cc1 | 2.91 (inactive) |
| COc1ccc(C(=O)O[C@H]2CC[C@]3(C)C4=C(CCC3C2(C)C)[C@]2(C)CC[C@H]([C@H](C)CCCC(C)C)[C@@]2(C)CC4)cc1 (stereo partly specified) | -0.44 (inactive) |
| CCOC(=O)C[C@H]1[C@H](OC(=O)Cc2ccc3c(c2)OCO3)[C@@H](NC(=O)c2ccc3ccccc3c2)c2cc(OCCCO)ccc2N1C(=O)c1ccccc1 | 4.03 (inactive) |
| CCN(CC)c1ccc(N2CC=CC34O[C@@H]5/C=C\CCCOC(=O)C5[C@H]3C(=O)N(CCO)[C@@H]4C2=O)cc1 (stereo partly specified) | 0.897 (inactive) |
| C=CCNC(=O)[C@@H]1[C@H]2C(=O)O[C@H](c3ccccc3)[C@H](c3ccccc3)N2[C@H](c2ccccc2OCCO)[C@@]12C(=O)N(C(=O)OCCOC)c1ccc(C#CCNC(N)=O)cc12 | 3.09 (inactive) |
| O=C1C[C@]2(c3ccc([N+](=O)[O-])cc3)C(=O)N(CCN3CCOCC3)c3cc(CO)ccc3[C@H]2N1C1CCCCC1 | 1.23 (inactive) |
| CN1C(=O)C2C=CC(C(O)C3CC=CCC3)N(NC(=O)OC(C)(C)C)C2C1=O (stereo unspecified) | 0.23 (inactive) |
| COCCCNC(=O)C1N=C(c2ccc(OCCCO)cc2)N(c2ccccc2)O1 (stereo unspecified) | 18.4 (active) |
| C=C(COC)/C(=C/C[C@H](OC(=O)c1ccncc1)c1ccc(OCCO)cc1)c1cnc2ccccc2c1 | 20 (active) |
| C=CC[C@@]1(C(=O)N(C)C)N=C(c2ccc(OCCCO)cc2)O[C@@H]1c1ccccc1N=[N+]=[N-] | 33 (active) |

| Structure (SMILES) | z-score |
| --- | --- |
| C=CCOC(=O)[C@H]1[C@@H]2C(=O)O[C@@H](c3ccccc3)[C@@H](c3ccccc3)N2[C@@H](c2ccc(OCCOC(=O)[C@@H]3C[C@@H]4C(=O)N[C@@H](CCCC[N+](C)(C)C)C(=O)N4[C@@H]3c3ccc(O)cc3)cc2)[C@]12C(=O)Nc1ccccc12 | -0.906 (inactive) |
| O=C1NC(=O)C2C1C=CC(C(O)c1cccc3ccccc13)N2Nc1ccccn1 (stereo unspecified) | 1.06 (inactive) |
| COc1ccc(C(=O)Nc2cccc(CN3C(=O)[C@]4(O[C@H](CCO)[C@@H]([Si](C)(C)c5ccc(OC)cc5)[C@@H]4C)c4ccccc43)c2)cc1 | 2.54 (inactive) |
| COC(=O)c1c(CC[C@@H](CO)NC(=O)N2CCC[C@H]2Cn2cc(-c3ccccn3)nn2)oc(C(C)=O)c1C(=O)OC | 1.58 (inactive) |
| C=CCN1C(=O)[C@]2(O[C@H](CCO)[C@@H]([Si](C)(C)c3ccc(OC)cc3)[C@@H]2C)c2cc(N3C(=O)c4cccc5cccc3c45)ccc21 | 6.44 (inactive) |
| O=C(NCc1ccccc1)[C@@]1(CCS(=O)(=O)c2ccccc2)N=C(c2ccc(OCCCO)cc2)O[C@H]1c1ccccc1 | 26.4 (active) |
| CC(C)C(=C=CC[C@@H](O)c1ccccc1OCCO)CCO | 1.95 (inactive) |
| O=C(NCC(F)(F)F)[C@@H]1c2ccccc2C(=O)N(C2CCCCC2)[C@H]1c1ccc(CO)cc1 | 0.732 (inactive) |
| CN1C(=O)C2C=CC(C(O)c3cccs3)N(Nc3ccccc3)C2C1=O (stereo unspecified) | -0.203 (inactive) |
| COc1cc2c(cc1O)C(C1CC1)N(Cc1cc3c(cc1Br)OCO3)CC2 (stereo unspecified) | 9.09 (active) |
| COCCOC(=O)N1C(=O)[C@@]2(c3cc(C#CCCO)ccc31)[C@H](c1ccc(OCCO)cc1)N1[C@H](c3ccccc3)[C@H](c3ccccc3)OC(=O)[C@H]1[C@@H]2C(=O)N1CCN(c2ncccn2)CC1 | 5.15 (inactive) |
| O=C1O[C@H](c2ccccc2)[C@H](c2ccccc2)N2[C@H]1[C@@H](C(=O)NC[C@H](O)c1ccccc1)[C@]1(C(=O)Nc3ccccc31)[C@H]2c1ccc(OCCO)cc1 | 4.2 (inactive) |
| O=C1c2ccccc2[C@](Cc2ccccc2I)(C(=O)NC2CC2)[C@H](c2ccc(CO)cc2)N1C1CCCCC1 | 22.5 (active) |
| CC(=O)NCCCC[C@@H]1NC(=O)[C@@H]2C[C@H](C(=O)NCCCCCCNC(=O)CS)[C@H](c3cccc(OCCO)c3)N2C1=O | 3.47 (inactive) |
| COCCOC(=O)N1C(=O)[C@@]2(c3cc(C#CC4=CCCCC4)ccc31)[C@H](C(=O)N1CCc3cc(OC)c(OC)cc3C1)[C@H]1C(=O)O[C@H](c3ccccc3)[C@H](c3ccccc3)N1[C@@H]2c1ccc(OCCO)cc1 | 3.71 (inactive) |
| COCCOC(=O)N1C(=O)[C@@]2(c3cc(C#CC4=CCCCC4)ccc31)[C@H](C(=O)Nc1nc3ccccc3s1)[C@H]1C(=O)O[C@H](c3ccccc3)[C@H](c3ccccc3)N1[C@@H]2c1ccccc1OCCO | 2.84 (inactive) |
| COc1ccc(C(O)C2C=CC3C(=O)N(c4ccccc4)C(=O)C3N2Nc2ccc(C(C)C)cc2)cc1OCc1ccccc1 (stereo unspecified) | 2.07 (inactive) |
